Screening results: PubChem BioAssay, National Center for Advancing Translational Sciences (NCATS)
Most compounds without a hit are left out; they make up all but 6.6% or so of the library.
TSG101-PTAP inh = blocks PTAP/TSG101 interaction to inhibit HIV-1 budding; Q99816; Fluorescence polarization, FITC-PTAP peptide / Tsg101 binding; Potency, µM (series often up to 115 µM), for the others: top-dose activity change, negative = inhibition, usual class: inhibitors; 340,000 tested, under 10 active; AID 493005; active = well fitted inhibition curve with a large enough effect in the main read-out, with a control signal flat, not every such curve was filed as active; inconclusive = small, poorly fitted or top-dose-only effect, or effect the other way, or a change in a side signal; inactive = no such curve, though single readings can be large or run the other way; also: % of control where 0% means no effect
Target sequence (Q99816 whole entry, looked up): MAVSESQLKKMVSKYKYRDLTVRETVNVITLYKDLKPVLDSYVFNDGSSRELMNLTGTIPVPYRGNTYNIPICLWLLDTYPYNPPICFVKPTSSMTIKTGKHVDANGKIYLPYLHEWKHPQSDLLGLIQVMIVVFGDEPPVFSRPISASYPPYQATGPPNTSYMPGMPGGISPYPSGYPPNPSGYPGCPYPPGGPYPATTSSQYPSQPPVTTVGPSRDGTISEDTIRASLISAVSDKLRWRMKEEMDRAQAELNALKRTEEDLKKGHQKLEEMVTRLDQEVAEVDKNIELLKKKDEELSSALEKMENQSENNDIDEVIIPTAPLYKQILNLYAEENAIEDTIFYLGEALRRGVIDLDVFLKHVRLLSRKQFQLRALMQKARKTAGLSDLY
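Compounds were pin-transferred onto Tsg101 binding domain (10 uM final) in HEPES pH 7.5 buffer, then FITC-PTAP peptide was added at 50 nM final. After 20 min at RT, polarization reported peptide displacement across a qHTS concentration series.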
KB-V1 MDR tox = kills drug-selected multidrug resistant KB-V1 cells; KB-V1 MDR cells viability, CellTiter-Glo, 72 h; AID 1347076; 400,000 tested, 3.4% active; Potency, µM (series often up to 46.1 µM), hits mostly cytotoxic; also: % is scaled to controls: 0 for no effect and ±100 for the full control effect; nearly all actives have a fitted effect of over 60% in size
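qHTS viability screen in drug-selected KB-V1 MDR cells: 72 h compound treatment at 37 degrees C, ATP luminescence end point.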
MCF10A rerep = inducers of DNA re-replication in MCF 10A breast cells; AID 624296; MCF 10A DNA re-replication, Hoechst nuclear intensity, 48 h; 350,000 tested, 2.9% active; Potency, µM (series often up to 46.1 µM), without a hit: at the highest dose activity, positive = re-replication, hits mostly activators; also: % of control where 0% means no effect; nearly all actives have a fitted effect of over 50% in size
RGS4 inhibitor = blocks human RGS4-accelerated GTP hydrolysis; Transcreener GDP fluorescence polarization, RGS4-accelerated GTP hydrolysis; Potency, µM (series often up to 114 µM), without a hit: at the top dose activity change, negative = inhibition, hits mostly inhibitors; P49798; 390,000 tested, 0.039% active; AID 504845; also: % is scaled to controls: 0 for no effect and ±100 for the full control effect; nearly all actives have a fitted effect of over 75% in size
Target sequence (P49798 whole entry, looked up): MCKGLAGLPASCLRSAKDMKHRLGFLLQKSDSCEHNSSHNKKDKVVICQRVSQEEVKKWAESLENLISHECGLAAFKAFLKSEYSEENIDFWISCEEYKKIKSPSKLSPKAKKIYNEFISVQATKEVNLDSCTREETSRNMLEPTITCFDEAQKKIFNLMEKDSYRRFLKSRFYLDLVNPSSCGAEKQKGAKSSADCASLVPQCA
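MLSMR compounds (23 nl, pin-transferred) preincubated 10 min at room temperature with a 500nM (2x) first reagent, then RGS4 at 900nM (2x) plus Transcreener GDP mix added; fluorescence polarization (620/688 nm) read before and after 90 min at 30 °C.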
KB-3-1 tox = KB-3-1 parental cell cytotoxicity; KB-3-1 viability, CellTiter-Glo ATP luminescence, 72 h; Potency, µM (doses to about 46.1 µM), usual class: cytotoxic; 400,000 tested, 1.4% active; AID 1347075; also: % is scaled to controls: 0 for no effect and ±100 for the full control effect; nearly all actives have a fitted effect of over 60% in size
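KB-3-1 cells, DMEM (no phenol red) + 10% FBS; compound by pin transfer, 72 h, 37 °C. Readout: CellTiter-Glo luminescence after 10 min. Data normalized, curve-fitted.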
SW480 rerep = induces DNA re-replication in SW480 colon adenocarcinoma cells; AID 624297; 340,000 tested, 1.8% active; Potency, µM (titrated, usually from 46.1 µM), for inactives: at the highest dose re-replication activation, most hits filed as activators; SW480 DNA re-replication, Hoechst DNA content imaging, 48 h; also: % of control where 0% means no effect; nearly all actives have a fitted effect of over 55% in size
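Treated cells incubate 48 hr (37 C, 5% CO2), are stained 40 min with Hoechst, and nuclear fluorescence is enumerated; a rise in nuclei with high DNA signal marks re-replication.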
* = called active by the depositor; i = inactive; u = inconclusive; x = no result given; [ ] = remark or other dose. Unless noted, calls follow the shape of the dose curve; as a rule, active = well fitted curve in the direction sought with a large enough effect; inconclusive = small, poorly fitted or top-dose-only effect, or another doubt; inactive = no such curve, though single readings can be large; an effect the other way counts as inactive or inconclusive. Potency is read from the fitted curve at half-maximal effect.

SMILES	TSG101-PTAP inh	KB-V1 MDR tox	MCF10A rerep	RGS4 inhibitor	KB-3-1 tox	SW480 rerep
Cn1cc(S(=O)(=O)N2CCCCCC2)cc1C(=O)N1CCN(c2cccc(Cl)c2)CC1	x	i	x	10%	i	x
Cc1nc(SCC(=O)c2cc3ccccc3oc2=O)c(C#N)c(-c2ccccc2)c1C(=O)Nc1ccccc1	-3%	u	u	3%	i	7.3µM*
O=C1NC(=S)N/C1=C/c1cccc([N+](=O)[O-])c1O	0%	i	-3%	-8%	u	-6%
CCCCC[C@@H](C)N1C[C@@H](COCc2ccccc2)Oc2cc(N3CCC[C@@H]3CO)ccc2S1(=O)=O	x	16µM*	x	x	u	x
CCc1ccc(NC(=O)c2ccc3c(=O)n4nc(Nc5ccccc5C)sc4nc3c2)cc1	x	u	x	18%	i	x
Cc1ccc(C)c(Cn2nnc(C(=O)NCc3ccccc3)c2N)c1	x	i	x	-2%	i	x
O=C(/C=C/c1c[nH]c2ccccc12)c1cccc2ccccc12	3%	u	21µM*	-2%	u	16µM*
COc1cc(C(=O)Nc2nc(OC)c(-c3ccccc3)c(OC)n2)cc(OC)c1OC	0%	i	16%	-17%	i	1%
Brc1ccc(Cn2c(-c3cncs3)nc3ccccc32)cc1	1%	16µM*	4%	-21%	i	1%
O=C(c1ccccc1)C1OC1C(=O)c1ccccc1 (configuration not stated)	-4%	u	9.2µM*	2%	u	15µM*
Cc1ccc(N(Cc2cc(=O)[nH]c3ccccc23)C(=O)CCl)c(C)c1	0%	u	u	-18%	18µM*	23µM*
Cc1ccc(C)c(N2CCN(C(=O)c3ccc4nsnc4c3)CC2)c1	-3%	8.2µM*	u	-5%	12µM*	21µM*
FC(F)(F)c1cnc(NNC(=S)Nc2ccc(Cl)cc2)c(Cl)c1	-2%	i	15µM*	u	u	u
Cc1ccc(NCc2nc3ccccc3n2C)cc1	-1%	i	-12%	-27%	i	3%
Cc1ccccc1-c1noc(-c2cccnc2N2CCN(c3ccccc3)CC2)n1	x	i	x	-25%	i	x
Cc1nn(Cc2ccc(Cl)cc2Cl)c(C)c1NC(=O)c1sc2ccccc2c1Cl	5%	i	9%	-27%	i	-3%
CCOc1cc(CNc2ccc(O)cc2)ccc1OCc1ccc(Cl)cc1	x	i	x	u	i	x
CC(=O)ON=C1C=CC(=C(C#N)c2ccccc2)C=C1	x	7.3µM*	x	x	3.7µM*	x
Cc1ccc(C2N=C(Nc3nc4ccccc4o3)NC3=C2C(=O)CC(C)(C)C3)cc1 (configuration not stated)	x	i	x	-23%	i	x
O=C(O)c1cc(O)ccc1N=Nc1ccccc1	0%	i	23µM*	-5%	i	u
C#CCNC(=O)C1=C[C@H](c2csc3ccccc23)C[C@H](OCc2ccc(CO)cc2)O1	x	i	2.1µM*	6%	i	u
CSC1=N/C(=C\c2cccnc2)C(=O)N1c1ccccc1	-3%	i	-10%	-21%	i	-1%
NS(=O)(=O)c1ccc(N2N=C(c3ccccc3)CC2c2ccccc2Cl)cc1 (configuration not stated)	-3%	i	3.3µM*	29%	i	4.6µM*
COC(=O)c1cc(Cl)ccc1NC(=O)Cn1c(C)cc(C)c(C#N)c1=O	x	i	x	-12%	i	x
Cc1c(Br)c([N+](=O)[O-])nn1CCCC(=O)N1CCN(c2ccccc2)CC1	-3%	21µM*	-37%	-22%	u	-15%
SMILES	TSG101-PTAP inh	KB-V1 MDR tox	MCF10A rerep	RGS4 inhibitor	KB-3-1 tox	SW480 rerep
COc1ccc(C2=Nn3c(nnc3-c3ccccc3OC)SC2)cc1OCC1CC1	-6%	i	u	-8%	u	2.3µM*
COc1ccc([C@H]2CC(=O)C=C(c3ccc(OC)c(OC)c3)C2)cc1	-2%	i	9.2µM*	-9%	i	-7%
Cc1nc(COC(=O)c2cc(O)c3ccccc3c2O)cs1	-4%	i	u	-6%[11.4 µM]	i	7.3µM*
C#CCOCCOCCOCCNc1nc(N2CCN(C(=O)CCCCCCCCCCNC(=O)[C@H](CCCCN)n3cc(CCO)nn3)CC2)nc(N2CCN(C(=O)CCCCCCCCCCNC(=O)[C@H](CCCN=C(N)N)n3cc(C[C@@H](C)CC)nn3)CC2)n1	-4%	i	25%	u	u	-7%
O=C(O)CCc1c2ccc(=O)c(O)c-2oc2c(O)c(O)ccc12	x	i	x	x	i	x
COCCCNC(=O)C1CCN(c2ncnc3c2nc2n3CCCCC2)CC1	x	x	x	16%	x	x
CCc1nc2ccc(C(=O)NC(C)(C)C)cn2c1N(CC)Cc1cccc(Br)c1	x	21µM*	x	x	u	x
CC(C)N1C(=O)C(O)(c2c[nH]c3ccccc23)c2ccccc21 (configuration not stated)	x	i	x	6%	i	x
O=C(Nc1cccc(F)c1)c1ccc2oc(=O)n(Cc3ccccc3)c2c1	x	i	x	8%	i	x
CCCc1nc2ccccc2c(=O)n1/N=C/c1ccccc1O	-10%	16µM*	u	1%	i	u
O=C(NCc1ccccc1Cl)C1CCCN(C(=O)c2cnn(-c3ccc(F)cc3)c2-n2cccc2)C1 (configuration not stated)	x	16µM*	x	-14%	u	x
CCCn1cc(S(=O)(=O)c2cccc(Cl)c2)c(=O)c2cc(F)c(N3CCCC3)cc21	x	x	x	-9%	x	x
